The text below walks through data of PubChem BioAssay (NCI).

Test systems include RPMI-8226 leukemia; OVCAR-8 ovarian; OVCAR-5 ovarian; OVCAR-4 ovarian; IGROV1 ovarian; OVCAR-3 ovarian; HS 578T breast; NCI/ADR-RES ovarian; T-47D breast; SK-OV-3 ovarian.
Test in all cases: NCI-60 one-dose screen, 48 h (100 = growth as untreated, 0 = no growth, -100 = all killed)
Settings in all cases: 10 µM unless noted

Compounds without any hit were thinned out: in the full panel of roughly 83,000, 20% have a hit.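 Note: values are percent growth. 100 is the growth of untreated cells, values between 100 and 0 indicate rising inhibition; between -100 and 0 indicates cell death.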 Unmarked numbers belong to inactive results. Active and inactive are the calls of the source. The calls were made as follows: active = growth percent below 10; inactive = the rest.

Regarding `O=C(/C=C/c1ccc(Cl)cc1)c1ccc(Nc2nc(NCCO)nc(N3CCOCC3)n2)cc1`, the growth is 12.3% in the experiment on RPMI-8226 leukemia; 83.6% with OVCAR-8 ovarian; 101% in the experiment on OVCAR-5 ovarian; 93% in the experiment with OVCAR-4 ovarian; 84% in the experiment on IGROV1 ovarian; 63.1% in the experiment with OVCAR-3 ovarian. For the same compound, the growth in the experiment on HS 578T breast was 90.7%; in the experiment on NCI/ADR-RES ovarian, 88.9%; in the experiment on T-47D breast, 67.1%.
As for `COc1cc(/C=C2\CCC/C(=C\c3cc(CN4CCCCC4)c(O)c(OC)c3)C2=O)cc(CN2CCCCC2)c1O`, the growth was 55.5% in the experiment with RPMI-8226 leukemia; 80.6% in the experiment with OVCAR-8 ovarian; 114% with OVCAR-5 ovarian; 60.9% in the experiment with OVCAR-4 ovarian; 88.2% in the experiment on IGROV1 ovarian; 65.2% in the experiment on OVCAR-3 ovarian. Moreover, the growth in the experiment on HS 578T breast is 81.4%; in the experiment on NCI/ADR-RES ovarian, 87.2%; in the experiment with T-47D breast, 104%.
As for `O=c1oc2ccc(Cl)cc2c(=O)n1-c1ccc(F)cc1F`, the growth with RPMI-8226 leukemia was -1.02% (active); in the experiment with OVCAR-8 ovarian it was 11.4%; with OVCAR-5 ovarian it was 16.6%; in the experiment with SK-OV-3 ovarian, -7.81% (active); with IGROV1 ovarian, 16.2%; in the experiment with OVCAR-3 ovarian, 6.16% (active). Further, the growth with HS 578T breast was 8.54% (active); with NCI/ADR-RES ovarian, 7.29% (active); in the experiment on T-47D breast, -10.7% (active).
As to `S=C1NC2(c3ccccc3)CCC(=S)N2c2ccccc21` (stereo not drawn), the growth in the experiment on RPMI-8226 leukemia is 103%; with OVCAR-8 ovarian it was 100%; in the experiment with OVCAR-5 ovarian, 103%; with OVCAR-4 ovarian it was 105%; with OVCAR-3 ovarian it was 119%; in the experiment on HS 578T breast, 101%. The growth is 109% with NCI/ADR-RES ovarian and 106% with T-47D breast.
`O=C1/C(=C\c2ccc[nH]2)c2ccccc2N1c1ccccc1`: the growth was 94.4% in the experiment on RPMI-8226 leukemia; 102% in the experiment on OVCAR-8 ovarian; 87.9% in the experiment on OVCAR-5 ovarian; 67.7% with OVCAR-4 ovarian; 84.5% in the experiment with IGROV1 ovarian; 92.3% in the experiment with HS 578T breast. For the same compound, the growth with NCI/ADR-RES ovarian is 90.2%; in the experiment with T-47D breast, 64.9%.
In the case of `OCCNc1nc(Nc2ccc(C3=NN(c4cc(Cl)cc(Cl)c4)C(c4ccc(C(F)(F)F)cc4)C3)cc2)nc(N2CCOCC2)n1` (stereo not drawn), the growth with RPMI-8226 leukemia is 71.7%; in the experiment on OVCAR-8 ovarian, 68.1%; in the experiment with OVCAR-5 ovarian, 95.3%; with OVCAR-4 ovarian, 64%; in the experiment on IGROV1 ovarian, 93%; in the experiment with HS 578T breast, 62.8%. The growth with NCI/ADR-RES ovarian was 68.3%; with T-47D breast, 64.1%.
Turning to `CCCCC1COc2cccc3c2N1C=C/C3=C\C(=O)N(C)c1ccccc1` (stereo not drawn), the growth with RPMI-8226 leukemia is 7.39% (active); in the experiment with OVCAR-8 ovarian it was 52.9%; in the experiment with OVCAR-5 ovarian, 83.9%; in the experiment on OVCAR-4 ovarian, 50.7%; in the experiment on IGROV1 ovarian, 56.1%; in the experiment on OVCAR-3 ovarian, 49.2%. The values for the growth with NCI/ADR-RES ovarian and in the experiment on T-47D breast were 86.4% and 41.6%, respectively.
In the case of `O=C(Nc1ccc(F)c(Cl)c1)Nc1ccc(Cl)c(Cl)c1`, the growth in the experiment with RPMI-8226 leukemia is 65.8%; with OVCAR-8 ovarian, 92.4%; in the experiment with OVCAR-5 ovarian, 114%; in the experiment with SK-OV-3 ovarian, 84.3%; in the experiment on IGROV1 ovarian, 73.6%; in the experiment with OVCAR-3 ovarian, 61.1%. The values for the growth in the experiment on HS 578T breast, in the experiment on NCI/ADR-RES ovarian and with T-47D breast were 72.4%, 59.1% and 85.5%, respectively.
As to `COC(=O)c1c2c(c(C)[n+]([O-])c1C)C(=O)C=C(NCc1ccccc1)C2=O`, the growth was -0.203% (active) with RPMI-8226 leukemia; 4.33% (active) with OVCAR-8 ovarian; -63.3% (active) in the experiment with OVCAR-5 ovarian; -95% (active) in the experiment on OVCAR-4 ovarian; -35.4% (active) with OVCAR-3 ovarian; -30.6% (active) in the experiment on HS 578T breast. The growth was -14% (active) with NCI/ADR-RES ovarian and -34.4% (active) with T-47D breast.
Turning to `COc1cc(/C=C/C(=O)c2ccc(Cl)cc2)cc(CN2CCCCC2)c1O`, the growth in the experiment on RPMI-8226 leukemia is 50.9%; in the experiment with OVCAR-8 ovarian, 89.3%; in the experiment on OVCAR-5 ovarian, 99.7%; in the experiment on OVCAR-4 ovarian it was 76.7%; in the experiment on IGROV1 ovarian it was 90.5%; in the experiment on HS 578T breast, 85.4%. Moreover, the growth was 88.5% in the experiment on NCI/ADR-RES ovarian and 79.3% in the experiment on T-47D breast.
Consider `COc1cc(/C=C2\CN(C)C/C(=C\c3cc(CN4CCOCC4)c(O)c(OC)c3)C2=O)cc(CN2CCOCC2)c1O`, for which the growth with RPMI-8226 leukemia is 47.7%; in the experiment on OVCAR-8 ovarian, 20.1%; in the experiment with OVCAR-5 ovarian, 88.7%; with OVCAR-4 ovarian it was 58.9%; in the experiment on IGROV1 ovarian, 57.8%; in the experiment with HS 578T breast, 83.1%. Moreover, the results for the growth in the experiment with NCI/ADR-RES ovarian and in the experiment with T-47D breast were 94.7% and 84.5%, respectively.
For `CNC(=O)c1cc(Oc2ccc(CC(=O)Nc3cc(C(C)(C)C)cn3C)cc2)ccn1`, the growth with RPMI-8226 leukemia was 53.1%; with OVCAR-8 ovarian, 65.2%; in the experiment with OVCAR-5 ovarian it was 116%; in the experiment on OVCAR-4 ovarian, 48.9%; with IGROV1 ovarian, 67%; with OVCAR-3 ovarian it was 81.6%. Moreover, the results for the growth with NCI/ADR-RES ovarian and in the experiment with T-47D breast were 72.4% and 48.9%, respectively.
Consider `COc1ccc2c(c1)C=C1CSCC3=Cc4cc(OC)ccc4OC13O2`, for which the growth was 19.5% in the experiment on RPMI-8226 leukemia; 25.4% in the experiment with OVCAR-8 ovarian; 41.1% with OVCAR-5 ovarian; 47.8% in the experiment with OVCAR-4 ovarian; 31.6% with IGROV1 ovarian; -6.42% (active) with OVCAR-3 ovarian. Besides, the growth in the experiment on NCI/ADR-RES ovarian is -1.58% (active); with T-47D breast, 48.4%.
Turning to `O=C(Cn1cc(COc2ncnc3c2cnn3-c2ccccc2)nn1)Nc1ccccn1`, the growth was 84.4% in the experiment on RPMI-8226 leukemia; 92.5% in the experiment on OVCAR-8 ovarian; 93.7% in the experiment on OVCAR-5 ovarian; 92.7% in the experiment with OVCAR-4 ovarian; 95.4% in the experiment with IGROV1 ovarian; 100% in the experiment on OVCAR-3 ovarian. For the same compound, the results for the growth with HS 578T breast, with NCI/ADR-RES ovarian and in the experiment on T-47D breast were 88.3%, 91.5% and 80.9%, respectively.
On to `COc1cc(/C=C2\CN(C)C/C(=C\c3cc(CN4CCCCC4)c(O)c(OC)c3)C2=O)cc(CN2CCCCC2)c1O`, for which the growth is 25.9% in the experiment on RPMI-8226 leukemia; 39.2% in the experiment with OVCAR-8 ovarian; 38.8% with OVCAR-5 ovarian; 38.6% with OVCAR-4 ovarian; 68.4% with IGROV1 ovarian; 7.74% (active) with OVCAR-3 ovarian. The values for the growth in the experiment with NCI/ADR-RES ovarian and in the experiment on T-47D breast were 70.7% and 67.2%, respectively.
Take `CN1C(=O)N(C)C2Nn3c(s/c(=C\c4ccc(Cl)cc4Cl)c3=O)=NC21` (stereo not drawn): the growth is 80.2% with RPMI-8226 leukemia; 69.3% with OVCAR-8 ovarian; 63.5% with OVCAR-5 ovarian; 67.6% in the experiment on OVCAR-4 ovarian; 60.5% in the experiment on IGROV1 ovarian; 66.9% in the experiment with HS 578T breast. The growth is 35.6% in the experiment on NCI/ADR-RES ovarian and 69.7% in the experiment with T-47D breast.
